The source of these data is the supplement of paper PMC12632987.

T1: TRAF2, Q12933
T1 chain: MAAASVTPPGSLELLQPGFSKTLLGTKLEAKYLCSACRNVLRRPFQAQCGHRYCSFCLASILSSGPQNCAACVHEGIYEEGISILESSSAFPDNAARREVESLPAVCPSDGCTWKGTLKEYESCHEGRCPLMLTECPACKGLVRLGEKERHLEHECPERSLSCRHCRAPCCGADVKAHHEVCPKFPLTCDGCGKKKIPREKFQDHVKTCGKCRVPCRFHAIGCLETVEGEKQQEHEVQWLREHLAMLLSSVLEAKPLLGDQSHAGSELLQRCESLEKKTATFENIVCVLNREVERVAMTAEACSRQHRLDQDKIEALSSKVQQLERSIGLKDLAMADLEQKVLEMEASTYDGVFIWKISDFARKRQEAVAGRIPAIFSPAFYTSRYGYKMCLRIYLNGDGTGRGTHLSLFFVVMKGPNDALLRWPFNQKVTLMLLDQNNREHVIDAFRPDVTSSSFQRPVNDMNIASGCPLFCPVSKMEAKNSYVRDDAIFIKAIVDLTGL

B1: traf2_out_11_155_669 (protein)
chain: EEKQKLNNELVNELTKVSDELKEKVIKILKEAAEKHPEHKEEIEKVIESSKTLSGTSFARKAAQLFKELGLEEEAKKVEELLEEAQKKMNEIYKKYEKKL
B2: traf2_out_17_178_1674 (protein)
chain: DKAAKRAEISALTDELIDLTEDTGTKLLALAEAEGTLTPEELALLRAALRSSSANTLLAVAEKLAPKLKTKAEAEALLKDFKEKKKELSKKIAEAYKEYE
B3: traf2_out_14_149_1231 (protein)
chain: SEEAKLLAAAAELTEKIAKTLEEVLKLLKEGKLEEAKKLLKESIEELEKESKKKGVTPSQLFQLEDLLELLEKDPEAAKKFAEEALARAKENADTLKEMA
B4: traf2_out_11_169_779 (protein)
chain: EEAEKNRKINDFALELNDKAKEKLKEEALKLAKEAGLDEEEIKKIFEENKNKSLSAVAAALIKYFESKGKEEEAAKVLEKYEELKDEINKKSSEFIKSLE
B5: traf2_out_1_158_912 (protein)
chain: DTKKKLMLSSVELVVKDAVESARENGDEETAKAIEELGEKIIELVKKLAIEEGKSVEEVIEEIDKLAAEFKAKADPETAAAIERLTRRVKSALRQVEKLM
B6: traf2_out_18_5_1953 (protein)
chain: SREEELKEALKSAERILSKKPEIEAEAKKLGVEELYKKAVEDFTRALENGEDLAKISTKHAEELAKKIGDPEKAEDLTYEIRRYVSAEYAKEVLEEMLKA
B7: traf2_out_20_8_2269 (protein)
chain: MSMEEKLARAADLILDAKDLVRAVIREVLADERAPAIAAEAAAAISVSVSADDTDADILLRIRERATEALTRLAERTGDPRLEEARARVAAALDAAAAAA
B8: traf2_out_6_156_2453 (protein)
chain: AAEAILERTEKEIEEGIKALAAAPEERKIAEINRIAGAFYRGLQALRAAGASLEELRAAAERLLETAEKKAKEAGLDERTRNLLLASLRAVADVALAAAA
B9: traf2_out_17_162_1558 (protein)
chain: SEIEKRWEKLKEELKELEKRVEALEKRLERLAELTPEEIRDLLVEASEVKRRALELAEEAEKLKEKIGEEEAQKLIDEANEIAERAQRIANTLYKALEKK
B10: traf2_out_18_167_1847 (protein)
chain: EEEIRKRREELSDRLVELSEVKRAARLALQALETDPSKVPAALAALREKAASIPELQPLVDAAEAALAAGDREGLRATLEKLIEKAQKLMNEVLKEYEAL
B11: traf2_out_6_156_2450 (protein)
chain: MIEEIFEKAVKEIEELIKKLAAAPESKKIAYINKIAGTFYKALQELRESGASLEEIEEFVERLLKKAEELANEAGLDEDTKNLLLSTLSAVGEVAIANAK
B12: traf2_out_17_162_1507 (protein)
chain: SPLEELRRRIEEELEELRRELERLEKKMENLKSMSKEELSDLLVEASEAKARALRLAELVREHREELGEEEAERLIREAEEIAERLQRIANEAYKELLKK
B13: traf2_out_3_89_2301 (protein)
chain: AAAEAAKIEAARARAERYARGFRKSARFVAKQMIADGMSLDTLRGVLEAARNALVEVFREELKEQGLSEETIEELVKELTEELEKIVEEILEEAEKKRAE
B14: traf2_out_13_95_1141 (protein)
chain: SAEVAAKINAIADRLLAEKDAILDELEAQLKAAGLLTPELRAALEAAKRSSISTAIHRLRELAERYPEARAALEAAIARLEALRREAGREVAEILKEEKE
B15: traf2_out_20_3_2084 (protein)
chain: KELEEEYKKHLEKAEKLLKEAAKLADPETAKKLEELIKRLKKSEELPYSDRLVVLSEVRREVLLLAQEAKAAGNEELAKILEEAAEEINRAMNLLMKMIE
B16: traf2_out_3_77_2274 (protein)
chain: SMKKEEIREKLDEATTLAIASLAVNAINNPEKAEEFREMARIVHRARAIAKEKGKEEELLPLIEEAKEAADKLNEGDESALEKLKEIVKKIGELAEKWEK
B17: traf2_out_17_60_1763 (protein)
chain: GPEEEKEELKREARRAIEEARRLVEEVRAKLAAGTLTASEAMDWLVELTEKRRELERLLEEAEKKGEEMEELKRELERAIEEVRRTMNEVGKHLLELLEA
B18: traf2_out_20_3_2204 (protein)
chain: SELEEELEKRLDAAEKLLKEAQKLADPETAKTLDALIARLKASRELSYDDRLVTLSAIRAEVLALAQAAKAAGNAELAAVLEAAADELQKAMNLVYKIIE
B19: traf2_out_17_162_1540 (protein)
chain: SETEEELRRLREELEELEEELRRLEEISKNLETLSKEELTDLLVEASELRRRALELAERLRRLEEETGSEEARRLRERAEEIAERLQRIANEIYKELEKK
B20: traf2_out_13_95_1086 (protein)
chain: SKEVNEKIMEIADEMMEQILATLDALAKQVAGDPELAAAVAEARRLAETRGVNEAIHKLRELAKANPEHAELLNAAIAEIEAIKKEASKKISELLKEEEE
B21: traf2_out_6_3_2525 (protein)
chain: SSESLRKDARKVLENMGITTAEQLLTLVTAEVNAVKKVASRPDFDRADVAGLRSVLALTRAMVEVAYEELPSVTEADKAEALALIADAEALVEAKAKELE
B22: traf2_out_3_89_2280 (protein)
chain: SMEEEEKIKEARENIETWIRGLRKSTRRVAEEMRKEGASLETIKGLIDSSATALLEAFKISLKDKGFDEETIEELVEEAKEELEKIREELKEEAEKAYEE
B23: traf2_out_13_95_1106 (protein)
chain: SAETAEKIMEIADEMLDKVEELLEKLLEIAKKKGKLEEEIQEALHLARYRSINEAIHLLKELAKKYPEFKEELEETIEKIEELIREAGRKVAEILKEEKE
B24: traf2_out_13_95_1091 (protein)
chain: SKEVAEKINKIADEMLDKSLALLEKLLKIAEEKGKAVEEIKEAIDLAEYRSINEAIHKLEELAKKYPEFKEELEATIKEIRAIKREAGRKVAEILKEEKE
B25: traf2_out_13_95_1104 (protein)
chain: SAETAEKIMKIADEMLDKVEKILEELLKIAKEKGKLEEEIKEALHLARYQSINEAIHKLKELAKKYPEFKEELEAAIKEIEALKKEAGRKVAEILKEEKK
B26: traf2_out_20_38_2033 (protein)
chain: SEEEEEKRRLEEAIEVANEAYDKYSARVAAWKAAGKTVEEIAEEAKEEVRRLLTEAGLEEEAEILIEDIDRALSSPEAERLIVRILARAEALVYQKKVNE
B27: traf2_out_11_104_646 (protein)
chain: LTREQAREFNDFAMEANDKAKELLQEVADFLESRGHEEEAAKVRAELAHPGSGVSTFKNLLEELLPKLDEESRAVAEKAIKELEELQKKVSDKLNELEKK
B28: traf2_out_20_3_2054 (protein)
chain: EELLKELEEEEKKLRELIEEIEKLVDPETAEELREALERVEKARKEGLEEYLVALSELRRLLLRLAEEARAAGKEEVAALLEEAAEAAQRAMNIVMKIIE
B29: traf2_out_18_117_1796 (protein)
chain: SELEKLQEEFEKTLKEFEEELEEAQRVATKLIEKYPKQLPEEAMDAIVEFGEVKRRVQQLVQEAKAHPNDVEKQKKLVEELKKLLEEMKEIKKKLEEILK

Over roughly 1,800 sequences, “median log2 fold change of GCK-ALFA target abundance (FLAG IP / Myc IP barcode read proportion)” has its median near 0.14; the lowest 2% begin near -0.84. Only a selection was taken, and the lowest values are over-represented in it overall.

This assay concerns the target T1, TRAF2, Q12933. Nature of the assay: median log2 fold change of GCK-ALFA target abundance (FLAG IP / Myc IP barcode read proportion) (log2 ratio); each designed protein is fused to an ALFA-tag nanobody in HEK293 cells to bring the named protein to FLAG-tagged glucokinase (GCK); Myc marks an untargeted standard; higher = target protein stabilised (more abundant). The note with it: target protein: 3xFLAG-MCP-GCK-ALFA reporter; HEK293 landing pad (RPLP). As for the experimental part: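 LABEL-seq trans screen in HEK293 landing-pad cells. Each de novo designed 100-aa effector handle, binding the indicated effector (E3 ligase, DUB or autophagy protein), is fused to a constant NbALFA target handle and induced with 2 ug/mL doxycycline. A FLAG-MCP-GCK-ALFA target and a Myc-MCP standard reporter were transfected, and after 48 h circRNA barcodes were recovered by anti-FLAG and anti-Myc IP and sequenced. The value is the median across barcodes (at least 3 per design) of log2(FLAG/Myc read-proportion ratio), with the two transfection replicates pooled. Negative values mean degradation and positive values mean stabilisation of the target.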
In the case of B1, the “median log2 fold change” value was determined as 0.305.
In the case of B2, the “median log2 fold change” value was found to be 0.0887.
Under B3 stands 0.24; under B4, 0.368; under B5, 0.0872.
Then B6, with -0.0294.
Under B7 stands 0.0236.
B8: the “median log2 fold change” value was -0.00113.
Under B9 stands 0.297; under B10, 0.224.
In the case of B11, the “median log2 fold change” value is 0.00905.
For the molecule B12, the “median log2 fold change” value worked out at 0.373.
Under B13 stands -0.974; under B14, -0.98.
Under B15 stands 0.118; under B16, 0.354.
Then B17, with -0.0301; and B18, with -0.756.
Take B19: the “median log2 fold change” value stood at 0.402.
Under B20 stands -0.0311; under B21, -0.025.
Under B22 stands 0.0329; under B23, -0.553.
Under B24 stands -0.417; under B25, -0.841.
Regarding B26, the “median log2 fold change” value was -0.971.
Under B27 stands 0.185.
Under B28 stands 0.588; under B29, 0.186.
